The structures appear in SMILES notation. Inconclusive results are not listed. Entries that show only a call come without a potency. The source made the active and inactive calls. Calls follow the shape of the dose curve; as a rule, active = well fitted cell-killing curve with a large enough effect; inconclusive = small, poorly fitted or top-dose-only effect; inactive = flat fitted curve, though single readings scatter.

The results in this text go back to PubChem BioAssay (NCATS).

This experiment can be described thus: qHTS of pediatric cancer cell lines to identify multiple opportunities for drug repurposing: Primary screen for U-2 OS cells (AID 1347096). Also: nearly all actives have a fitted effect of over 50% in size. The conditions noted are these: U-2 OS viability, CellTiter-Glo luminescence, 48 h; series mostly up to 46 µM. The source says: Drug repurposing or repositioning has been offered as a strategy for drug development in oncology programs. This approach has special potential for childhood cancers and other rare or orphan diseases, where the expected return on new drug development has been a disincentive to pharmaceuticals.
In this project we exploit the poly-pharmacology of drugs to discover new indications via phenotypic screening of a panel of 19 well-characterized cell lines derived from solid tumors seen in children and adolescents. The goal is to identify approved drugs with previously unrecognized anticancer properties that has the potential to reveal new mechanisms and biological processes involved in carcinogenesis or drug resistance. We employed a titration-based paradigm (quantitative high-throughput screening or qHTS), where all compounds were tested at multiple concentrations for their effect on cell viability. Concentration-response curves (CRCs) were derived directly from the primary screen, and both potency and efficacy values were used to identify compounds with robust bioactivity profiles. We screened the NIH Chemical Genomics Center (NCGC) Pharmaceutical Collection (NPC) and Mechanism Interrogation Plate (MIPE) small molecule collections of approved and investigational compounds against these cell lines; and measured metabolically active cells after 48 hours of compound treatment as a proxy for cell viability.
Assay Submitter: Nathalia J. Martinez, National Center for Advancing Translational Sciences, National Institutes of Health, Rockville, MD, USA; email: natalia.martinez@nih.gov
[1] Shen, M et al. Quantitative high-throughput phenotypic screening of pediatric cancer cell lines identifies multiple opportunities for drug repurposing. Oncotarget 2017 Dec 19;9(4):4758-4772. PMID 29435139.
The cells were obtained from University of North Carolina (UNC), Pediatric Preclinical Testing Program (PPT), and Coriell Institute (CI).
qHTS cell viability assay:
Cells were assayed in growth media at a density of 500-1,000 cells/well. Five microliters of cells were dispensed into 1,536-well, white, solid-bottom, TC-treated plates (Greiner Bio One) using a multidrop dispenser and incubated at 37 degrees C, 5% CO2, under a humidified atmosphere for 5 hours. Twenty-three nanoliters of compounds and controls (neutral control DMSO or positive control bortezomib at final concentration of 2.3 µM) were subsequently transferred by Kalypsys pintool. For primary screens, the MIPE collection was tested at 11-point dilutions (final concentrations range from 0.78 nM to 46 µM) and the NPC collection at 8-point dilutions (final concentrations range from 0.59 nM to 46 µM). Compounds tested in follow-up screens were assayed at 11-point dilutions. Cells were incubated for 48 hours, followed by addition of 3 µL of CellTiter-Glo (Promega). After a 15 min incubation at room temperature, samples were analyzed for luminescence intensity using a ViewLux High-throughput CCD imager equipped with clear filters.
On the technique in general: qHTS replaces the single test concentration by a dilution series.
Consider `N[C@H](C(=O)O)c1ccc(O)cc1`, for which the Potency entry was “inactive”.
Still for that read-out and setting: then `CCn1cc(C(=O)O)c(=O)c2cnc(N3CCNCC3)nc21`, with “inactive”; and `O=C(O)c1ccccn1`, with “inactive”; and `CCCOC(=O)c1ccccc1`, with “inactive”.
Turning to `CN1[C@@H]2CC[C@H]1CC(OC(=O)C(O)c1ccccc1)C2` (stereo not given in full), the Potency entry is “inactive”.
Still for that read-out and setting: with `COc1cc2[nH]c(=O)[nH]c(=O)c2cc1OC` the entry was “inactive”; with `OC[C@H]1O[C@@H](O[C@@H]2[C@@H](CO)O[C@](O)(CO)[C@H]2O)[C@H](O)[C@@H](O)[C@H]1O`, “inactive”.
Same read-out and setting: with `CCN(CC)CCCC(C)Nc1c2ccc(Cl)cc2nc2ccc(OC)cc12` (stereo not given) the entry was “inactive”; with `CC(CN1c2ccccc2Sc2ccccc21)N(C)C` (stereo not given), “inactive”; with `O=C(O)c1ccccc1-c1ccc(C(F)(F)F)cc1`, “inactive”.
Still for that read-out and setting: then `C[C@]12C[C@H](O)[C@H]3[C@@H](CCC4=CC(=O)CC[C@@]43C)[C@@H]1CC[C@@H]2C(=O)CO`, with “inactive”; and `COc1ccc2c(c1)C(=O)N(CCc1ccc(S(=O)(=O)NC(=O)NC3CCCCC3)cc1)C(=O)C2(C)C`, with “inactive”; and `Cc1c(Cl)cccc1Nc1ccccc1C(=O)O`, with “inactive”.
`COC(=O)C1=C(C)NC(C)=C(C(=O)OC)C1c1ccccc1[N+](=O)[O-]`: the Potency result is “inactive”.
On the same count and under the same terms, then `c1ccc2c(CC3=NCCN3)cccc2c1`, with “inactive”.
Same read-out and setting: with `C[C@@H](O)[C@H](N)C(=O)O` the entry was “inactive”; with `CCCCCCCCCCCCCCCC(=O)NCCO`, “inactive”.
Same read-out and setting: then `Cc1ncc(COP(=O)(O)O)c(C=O)c1O`, with “inactive”; and `CC(C)C(=O)c1c(C(C)C)nn2ccccc12`, with “inactive”.
For `CCCCOC(=O)c1ccc(O)cc1`, the Potency entry is “inactive”.
In the case of `CC12CCC(CC1)C(C)(C)O2`, the Potency result is “inactive”.
Same read-out and setting: with `CN(C)CCCO[C@@H]1[C@H]2OC(C)(C)O[C@H]2O[C@@H]1C(O)CO` (stereo not given in full) the entry was “inactive”; with `Nc1ccc(S(=O)(=O)NC(=O)c2ccccc2)cc1`, “inactive”; with `CCN(CC)C(C)CN1c2ccccc2Sc2ccccc21` (stereo not given), “inactive”.
Consider `CC(C)(C(=O)O)c1ccc(C(O)CCCN2CCC(C(O)(c3ccccc3)c3ccccc3)CC2)cc1` (stereo not given), for which the Potency entry was “inactive”.
Regarding `[O-][n+]1cccc(CO)c1`, the Potency result is “inactive”.
Still for that read-out and setting: then `C[C@H]1O[C@H](O[C@H]2[C@H](O)[C@@H](O)[C@@H](O[C@H]3[C@H](O)[C@@H](O)[C@H](O)O[C@@H]3CO)O[C@@H]2CO)[C@H](O)[C@@H](O)[C@@H]1N[C@H]1C=C(CO)[C@@H](O)[C@H](O)[C@H]1O`, with “inactive”.
Still for that read-out and setting: then `O=Cc1ccccc1C=O`, with “inactive”.
As to `CN(C)CC[C@@H](c1ccc(Cl)cc1)c1ccccn1`, the Potency result was “inactive”.
On the same count and under the same terms, then `N[C@@H](CSCCCO)C(=O)O`, with “inactive”; and `CC(=O)Oc1ccc(C2(c3ccc(OC(C)=O)cc3)C(=O)Nc3ccccc32)cc1`, with “inactive”.
Take `CC(COc1ccccc1)NC(C)C(O)c1ccc(O)cc1` (stereo not given): the Potency entry was “inactive”.
On the same count and under the same terms, with `C[C@H](NC(CCc1ccccc1)C(=O)O)C(=O)N1CCC[C@H]1C(=O)O` (stereo not given in full) the entry was “inactive”.
As for `O=c1[nH]c(=O)c2[nH]c(=O)[nH]c2[nH]1`, the activity change, negative = cytotoxic was -0.365% [at 9.22 µM] (inactive).
With `CN1CCCCC1CCN1c2ccccc2Sc2ccc(S(C)=O)cc21` (stereo not given), the Potency entry is “inactive”.
Same read-out and setting: with `O=C1NS(=O)(=O)c2ccccc21` the entry was “inactive”.
Consider `C/C(=C(\CCOP(=O)(O)O)SC(=O)c1ccccc1)N(C=O)Cc1cnc(C)nc1N`, for which the activity change, negative = cytotoxic was 14.8% [at 4.84 µM] (inactive).
With `OCC(O)CN1CCN(c2ccccc2)CC1` (stereo not given), the Potency result was “inactive”.
Turning to `Nc1nc2c(ncn2CCC(CO)CO)c(=O)[nH]1`, the Potency entry is “inactive”.
As to `Oc1ccc(C(O)CNCCCCCCNCC(O)c2ccc(O)c(O)c2)cc1O` (stereo not given), the Potency result was “inactive”.
